Data on 55 compounds can be found in PubChem BioAssay AID686979 (National Center for Advancing Translational Sciences (NCATS), 2013).

Molecules are shown by their SMILES. The whole screen tested about 420,000 compounds, of which about 50,000 (12%) were called active. Entries that show only a call come without a potency. Not shown: some 26% with an inconclusive outcome. Only a selection was taken, and actives are over-represented in it overall. Unmarked numbers belong to inactive results. Calls come from the whole dose curve; as a rule, active = well fitted inhibition curve with a large enough effect; inconclusive = small, poorly fitted or top-dose-only effect; inactive = flat fitted curve, though single readings scatter.
Potency is the fitted concentration of half-maximal effect.

A short description of this assay: qHTS for Inhibitors of human tyrosyl-DNA phosphodiesterase 1 (TDP1): qHTS in cells in presence of CPT. Note: nearly all actives have a fitted effect of over 55% in size. The conditions noted are these: chicken DT40 Tdp1-/-;hTDP1 cells + 20 nM CPT, ATP luminescence, 48 h; series mostly up to 46.2 µM. The method in brief:
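Cell growth measured by CellTiter-Glo luminescence after a minimum 48 h, 37 C compound exposure with 20 nM CPT in Tdp1-knockout DT40 cells stably expressing hTDP1, seeded 400/well; qHTS titration format.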
On the technique in general: In qHTS, concentration-response curves come from the screen itself.
Consider `CC(C)NC(=O)C(c1ccc(F)cc1)N(C(=O)CCC(=O)Nc1ccccn1)c1ccccc1F` (stereo not given), for which the Potency entry is “inactive”.

Turning to `COc1ccc(CNC(=O)COC(=O)C(CCSC)N2C(=O)c3ccccc3C2=O)cc1` (stereo not given), the Potency result is “inactive”.

As to `O=C(Nc1ccc2c(c1)[C@@H]1C[C@@H](CC(=O)N3CCCCC3)O[C@@H](CO)[C@@H]1O2)NC1CCCCC1`, the Potency result was “inactive”.

For the compound `Cc1nc2ccccc2c(=O)n1NC(=O)c1ccccc1`, the Potency result is “inactive”.

With `COc1ccccc1C1C(C(N)=O)=C(C)Nc2nc(CCCO)nn21` (stereo not given), the Potency entry is “inactive”.

With `COC(=O)c1c(C)oc(C)c1S(=O)(=O)NCc1ccc(Cl)cc1`, the Potency result is “inactive”.

As for `O=C(c1ccc(Cl)c(S(=O)(=O)N2CCCCCC2)c1)N1CCN(c2ccc(O)cc2)CC1`, the Potency was 18.4 µM (active).

With `COCC(=O)Nc1c(I)c(C(=O)NCC(O)CO)c(I)c(C(=O)N(C)CC(O)CO)c1I` (stereo not given), the Potency entry was “inactive”.

As for `CCNc1c(NS(=O)(=O)c2ccc(C3CCCCC3)cc2)c(=O)oc2ccccc12`, the Potency was 18.4 µM (active).

Take `Cc1nc2ccccc2c2oc(C(=O)NCCCN3CCC(C)CC3)cc12`: the Potency result is “inactive”.

As to `CCOC(=O)C1=C(c2ccc(OC)cc2)C(=O)c2ccccc2C1=O`, the Potency was 1.16 µM (active).

As to `COc1cccc(NC(=O)CN(C)C(=O)Cc2ccc(Cl)cc2Cl)c1`, the Potency result is “inactive”.

With `CCN1CCc2nc(NC(=O)c3cc(F)c(F)cc3Cl)sc2C1`, the Potency result is “inactive”.

For the compound `O=C(Cn1cc(C(F)(F)F)ccc1=O)Nc1ccc2c(c1)OCCO2`, the Potency result was “inactive”.

On to `Cc1cccc2cc3c(N)c(C(=O)N4CCCc5ccccc54)sc3nc12`, for which the Potency is 4.11 µM (active).

Take `C/C(CC(=O)Nc1ccc(N(C)C)cc1)=N\NC(=O)c1ccccc1F`: the Potency entry is “inactive”.

As for `NS(=O)(=O)c1ccc(CCNC(=S)Nc2ccc(S(N)(=O)=O)cc2)cc1`, the Potency entry is “inactive”.

`CCCC(=O)Nc1ccc2c(c1)nc(CCNC(=O)c1ccco1)n2C`: the Potency result was “inactive”.

Regarding `CC(=O)N1CC[n+]2c(-c3ccc([N+](=O)[O-])cc3)csc21`, the Potency was 18.4 µM (active).

With `COc1ccc(N2C(=O)CC(Sc3n[nH]c(-c4ccc(C)cc4)n3)C2=O)cc1` (stereo not given), the Potency is 2.91 µM (active).

Take `Cc1ccccc1OCC(=O)Nc1nc(C)c(C(=O)N(C)C)s1`: the Potency entry was “inactive”.

For `CCN(CC)c1ccc(/C=N/NC(=O)c2cnccn2)c(O)c1`, the Potency is 5.17 µM (active).

`Cc1ccc(C)c(S(=O)(=O)N2CCCOC2CNC(=O)C(=O)NC2CCCCC2)c1` (stereo not given): the Potency result was “inactive”.

As for `COc1ccccc1C(=O)NCc1nnc(SC(C)C(=O)Nc2nccs2)n1C` (stereo not given), the Potency result is “inactive”.

Take `COc1ccc(N(C)C(=O)C2CCN(S(=O)(=O)c3cccc4nsnc34)CC2)cc1`: the Potency result was “inactive”.

Take `NC(=O)c1nnsc1-c1ccc(-c2snnc2C(N)=O)cc1`: the Potency entry is “inactive”.

As to `COc1ccc(OC)c(NC(=O)c2sc3nc(C)cc(C)c3c2N)c1`, the Potency result was “inactive”.

Turning to `Cc1ccc(N=C2SCCCN2C(=O)c2cccc(N3C(=O)CCC3=O)c2)cc1Cl`, the Potency entry was “inactive”.

As to `Cc1ccc(S(=O)(=O)N2CCN(C(=O)c3cc(S(=O)(=O)N4CCOCC4)ccc3F)CC2)cc1`, the Potency entry was “inactive”.

In the case of `Cc1csc(-c2coc3cc(O[C@@H]4O[C@H](CO)[C@@H](O)[C@@H](O)[C@H]4O)ccc3c2=O)n1`, the activity change, negative = growth inhibition was 8.48% [at 9.04 µM].

Consider `Cc1cc(NC(=O)CN2C(=O)NC(CC(C)C)C2=O)no1` (stereo not given), for which the Potency result is “inactive”.

As for `O=C(Cn1[nH]c(=O)c2ccccc2c1=O)Nc1cccc(-c2nnc3n2CCCCC3)c1`, the Potency result is “inactive”.

For the compound `CN(C)S(=O)(=O)c1cccc(C(=O)Nc2cccnc2)c1`, the Potency result was “inactive”.

On to `CC1CN(C(=S)Nc2ccc(Br)cc2Cl)CC(C)O1` (stereo not given), for which the Potency entry is “inactive”.

As for `Cc1ccc(-n2ncc3c(=O)[nH]cnc32)c(C)c1`, the Potency result is “inactive”.

Consider `O=C(CCN1C(=O)[C@@H]2Cc3ccccc3CN2C1=O)NCc1ccccc1`, for which the Potency entry was “inactive”.

On to `O=C1CSc2ccc(S(=O)(=O)NCc3ccccc3)cc2N1`, for which the Potency result is “inactive”.

Turning to `O=C(Nc1ccccn1)C1CCN(S(=O)(=O)c2ccc3c(c2)OCCO3)CC1`, the Potency result was “inactive”.

Regarding `CCCCc1nn2c(=O)cc(COC(=O)c3ccc(NC(=O)c4ccccc4C)cc3)nc2s1`, the Potency was 20.6 µM (active).

For `Cc1ccc(NC(=O)Cn2cnc3nc4c(cc3c2=O)CCCC4)cc1Cl`, the Potency result was “inactive”.

Turning to `CCOC(=O)c1cccc(NC(=O)CCOc2ccccc2)c1`, the Potency result is “inactive”.

Turning to `S=C(NCc1ccco1)NCc1ccccc1Cl`, the Potency entry was “inactive”.

Turning to `O=C(NCc1ccccc1Cl)C1CCN(S(=O)(=O)c2cccc3nonc23)CC1`, the Potency entry is “inactive”.

In the case of `Cc1nc2ccc(C(=O)N3CCN(c4ccccc4)CC3)cc2s1`, the Potency entry was “inactive”.

Regarding `Cc1ccccc1-c1nc(C#N)c(NCc2ccco2)o1`, the Potency entry is “inactive”.

`O=C1CS(=O)CN1c1ccc(Oc2ccccc2)cc1` (stereo not given): the Potency entry is “inactive”.

On to `COc1ccc(S(=O)(=O)N2CCN(C)CC2)c(C)c1`, for which the Potency entry was “inactive”.

Turning to `CCOC(=O)[C@H]1[C@H]2COc3ccccc3[C@@H]2N2C(=O)CN(Cc3ccccc3)C(=O)[C@@]12C`, the Potency result was “inactive”.

Turning to `Cc1c(NC(=O)C(C)(C)C)cccc1-c1nc2ccccc2s1`, the Potency was 13 µM (active).

`COc1ccccc1NC(=O)/C=C/C(N)=O`: the Potency was 2.06 µM (active).

On to `COc1ccccc1NS(=O)(=O)c1ccc(C)c(C(=O)NCC(c2ccco2)N(C)C)c1` (stereo not given), for which the Potency result is “inactive”.

In the case of `COC(=O)c1ccc(/C=N/N2C(C)CCCC2C)cc1` (stereo not given), the Potency entry is “inactive”.

On to `CCOC(=O)C1=C(CC)Nc2ccccc2N=C1NC(=O)c1cccc(S(=O)(=O)N2CCCC2)c1`, for which the Potency entry is “inactive”.

Take `O=C(CN1C(=O)NC2(CCCCCC2)C1=O)NCc1ccc(F)cc1`: the Potency entry was “inactive”.

In the case of `CCc1ccccc1NC(=O)c1cc(-c2ccc3c(c2)OCO3)on1`, the Potency result was “inactive”.
